Most compounds without a hit are left out; they make up all but 27% or so of the library.
CYP2C9 act = increases human cytochrome P450 2C9 activity; P11712; recombinant CYP2C9, luciferin-H conversion, luminescence; stronger effect = higher value; factor 1 = untreated enzyme, 0 = blocked; activation factor at 5 µM; 96,000 compounds, 1.4% hits; AID 1024;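 active = activation factor of 2 or more for CYP2C9 at a 5 µM dose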
CYP2C19 activ = cytochrome P450 2C19 (human) activation. P33261. recombinant CYP2C19, luciferin-H EGE luminescence; stronger effect = higher value; 0 = fully inhibited enzyme, 1 = untreated enzyme. activation factor at 5 µM. 96,000 tested, under 10 active. AID 1025;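 active = activation factor of at least 2 at 5 µM in the primary screen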
CYP2C19 inhib = blocks human cytochrome P450 2C19; inhibition, % at 5 µM; CYP2C19 Supersomes, luciferin-H EGE luminescence, 30 min; 96,000 compounds, 21% hits; AID 778; P33261;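 active = CYP2C19 inhibition above a set limit at 5 µM in the primary screen, cut at about 50% in these data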
Cav3 T inh = inhibitors of human Cav3.2 T-type calcium channel; O95180; AID 449739; Cav3.2-expressing cells, Fluo-4 calcium fluorescence FDSS; stronger effect = lower value; B-score at 10 µM; 100,000 compounds, 4% hits;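 active = single-dose well whose peak fluorescence ratio is a statistical outlier from its plate by either plate-standardised score or position-corrected B-score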
Target sequence (O95180 whole entry, looked up): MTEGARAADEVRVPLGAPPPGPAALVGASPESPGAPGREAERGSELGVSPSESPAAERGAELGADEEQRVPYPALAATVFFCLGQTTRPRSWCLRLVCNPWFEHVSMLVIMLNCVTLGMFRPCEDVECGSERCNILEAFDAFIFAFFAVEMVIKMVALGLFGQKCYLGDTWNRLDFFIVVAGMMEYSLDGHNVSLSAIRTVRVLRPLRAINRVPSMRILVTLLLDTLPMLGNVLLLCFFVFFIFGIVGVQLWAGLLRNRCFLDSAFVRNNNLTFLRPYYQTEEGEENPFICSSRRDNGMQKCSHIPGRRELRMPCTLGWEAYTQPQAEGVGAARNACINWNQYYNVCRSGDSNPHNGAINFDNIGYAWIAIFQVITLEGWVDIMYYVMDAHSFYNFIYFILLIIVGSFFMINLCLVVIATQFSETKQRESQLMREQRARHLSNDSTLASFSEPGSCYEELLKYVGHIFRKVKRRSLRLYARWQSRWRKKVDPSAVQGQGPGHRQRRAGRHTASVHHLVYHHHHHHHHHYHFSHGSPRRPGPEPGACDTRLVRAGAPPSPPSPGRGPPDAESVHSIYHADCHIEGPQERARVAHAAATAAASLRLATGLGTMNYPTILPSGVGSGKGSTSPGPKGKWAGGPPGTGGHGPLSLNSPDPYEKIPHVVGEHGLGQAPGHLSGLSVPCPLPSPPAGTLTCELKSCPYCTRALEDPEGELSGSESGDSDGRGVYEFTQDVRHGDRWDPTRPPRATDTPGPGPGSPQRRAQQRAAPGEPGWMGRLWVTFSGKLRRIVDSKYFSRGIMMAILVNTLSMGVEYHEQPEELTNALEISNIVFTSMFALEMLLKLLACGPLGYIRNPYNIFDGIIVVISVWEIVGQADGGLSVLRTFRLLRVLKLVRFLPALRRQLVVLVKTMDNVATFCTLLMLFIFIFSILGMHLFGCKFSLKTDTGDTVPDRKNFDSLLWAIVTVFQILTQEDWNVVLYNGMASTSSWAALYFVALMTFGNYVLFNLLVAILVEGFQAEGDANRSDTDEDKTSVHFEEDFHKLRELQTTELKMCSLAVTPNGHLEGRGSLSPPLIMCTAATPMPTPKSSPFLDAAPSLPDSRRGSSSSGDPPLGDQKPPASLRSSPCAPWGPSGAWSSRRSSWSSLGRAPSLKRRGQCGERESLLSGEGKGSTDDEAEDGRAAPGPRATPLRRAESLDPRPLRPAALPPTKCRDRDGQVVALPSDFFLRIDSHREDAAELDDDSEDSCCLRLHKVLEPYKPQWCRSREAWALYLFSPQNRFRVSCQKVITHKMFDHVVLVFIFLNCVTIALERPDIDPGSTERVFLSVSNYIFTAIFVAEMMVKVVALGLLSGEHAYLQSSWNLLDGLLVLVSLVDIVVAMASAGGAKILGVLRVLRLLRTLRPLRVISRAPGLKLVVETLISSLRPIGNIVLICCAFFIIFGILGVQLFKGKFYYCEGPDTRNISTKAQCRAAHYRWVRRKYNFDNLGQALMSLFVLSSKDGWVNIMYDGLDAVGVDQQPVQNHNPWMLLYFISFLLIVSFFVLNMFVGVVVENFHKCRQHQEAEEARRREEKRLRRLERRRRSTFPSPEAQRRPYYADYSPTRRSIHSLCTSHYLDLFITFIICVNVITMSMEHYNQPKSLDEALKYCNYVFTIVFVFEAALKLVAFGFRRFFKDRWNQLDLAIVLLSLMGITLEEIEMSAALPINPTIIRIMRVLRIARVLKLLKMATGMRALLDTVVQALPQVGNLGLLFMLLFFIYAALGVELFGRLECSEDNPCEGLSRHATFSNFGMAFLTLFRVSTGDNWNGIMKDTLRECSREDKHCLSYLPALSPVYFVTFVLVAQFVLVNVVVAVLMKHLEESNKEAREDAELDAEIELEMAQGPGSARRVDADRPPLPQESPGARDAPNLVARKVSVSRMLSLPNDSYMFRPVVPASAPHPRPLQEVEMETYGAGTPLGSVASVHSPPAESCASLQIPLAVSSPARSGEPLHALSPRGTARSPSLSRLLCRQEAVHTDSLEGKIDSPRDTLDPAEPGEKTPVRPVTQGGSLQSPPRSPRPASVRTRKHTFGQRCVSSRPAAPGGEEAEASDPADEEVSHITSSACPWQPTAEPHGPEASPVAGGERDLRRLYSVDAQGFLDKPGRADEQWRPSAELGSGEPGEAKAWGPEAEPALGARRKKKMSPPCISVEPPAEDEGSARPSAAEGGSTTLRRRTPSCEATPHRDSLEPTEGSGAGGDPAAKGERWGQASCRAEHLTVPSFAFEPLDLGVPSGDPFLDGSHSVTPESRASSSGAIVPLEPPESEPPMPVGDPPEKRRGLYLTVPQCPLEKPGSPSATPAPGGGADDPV
CYP2C9 inhib = blocks human cytochrome P450 2C9. CYP2C9 Supersomes, luciferin-H conversion, luminescence. inhibition, % at 5 µM. 96,000 compounds, 20% hits. AID 777;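 active = blocking of liver enzyme CYP2C9 beyond about 50% at 5 µM, limit read from the data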
A number is an active result; 0 = inactive; - = no result given.

SMILES | CYP2C9 act | CYP2C19 activ | CYP2C19 inhib | Cav3 T inh | CYP2C9 inhib
CCOC(=O)Nc1ccc2c(c1)N(C(=O)CCN1CCN(C)CC1)c1ccccc1S2 | 0 | 0 | 0 | 0 | 0
COc1ccc(NS(=O)(=O)c2cc(OC)ccc2NC(=O)c2cc(C)oc2C)cc1 | 0 | 0 | 91 | 0 | 0
CC(C)CNC(=O)CCCc1ccccc1 | 0 | 0 | 83 | 0 | 0
C=CCc1ccc(O)c(-c2cc(CC=C)ccc2O)c1 | - | - | - | -5 | -
CCOc1ccccc1N1CCN(C/C=C/c2ccc(N(C)C)cc2)CC1 | 0 | 0 | 0 | 0 | 0
CC1CCN(CC(=O)N2CCCc3c2c(=O)oc2ccc(OCc4ccccc4)cc32)CC1 | 0 | 0 | 53 | 0 | 90
O=C(NCc1ccco1)C1CC(c2cccc([N+](=O)[O-])c2)=NO1 (stereo not drawn) | 0 | 0 | 0 | 0 | 0
CC(=O)c1cc2c(cc1NS(=O)(=O)c1ccc(C)cc1)OCO2 | 0 | 0 | 63 | 0 | 0
c1ccc(OCCSc2nc3ccccc3[nH]2)cc1 | - | - | - | -3.6 | -
Cn1c(Cc2cccs2)nnc1SCC(=O)N1CCCc2ccccc21 | 0 | 0 | 0 | 0 | 0
CCOCCCNC(=O)C(NC(=O)c1cnccn1)c1ccc(C)cc1 (stereo not drawn) | 0 | 0 | 59 | 0 | 0
O=C(Nc1nccs1)c1csc2c1CCCC2 | - | - | - | 0 | -
COc1cc(OC)c(C2CC(=O)N3CN(C)CSC3=C2C#N)cc1OC (stereo not drawn) | 0 | 0 | 0 | 0 | 0
Cc1cc(NC(=O)Cn2nc(C(F)(F)F)c3c2CCC3)n(-c2ccccc2)n1 | 0 | 0 | 80 | 0 | 62
C/C(=C/Cc1c(O)cc2oc(C)cc(=O)c2c1O)COC1OC(CO)C(O)C(O)C1O (stereo not drawn) | - | - | - | 0 | -
Cc1nn(CC(=O)N2CCN(Cc3ccccc3)CC2)c(=O)c2ccccc12 | 0 | 0 | 75 | 0 | 0
Cc1cc(Cl)c(OCCCNCc2ccccc2)c(Br)c1 | 0 | 0 | 57 | 0 | 0
Cc1ccc(Oc2ccccc2/C=C2\SC(=O)N(C)C2=O)cc1 | 0 | 0 | 51 | 0 | 0
O=C(C1CC1)N1CCc2cc(S(=O)(=O)N(CCO)Cc3ccccc3)ccc21 | - | - | - | 0 | -
Cc1cc(C)n(-c2nnc(C)c(=O)[nH]2)n1 | 0 | 0 | 0 | 0 | 0
CCOC(=O)N1CCC2(CC1)C(C#N)=C(N)OC1=C2C(=O)CC(C)C1 (stereo not drawn) | 0 | 0 | 0 | 0 | 68
O=C(CS(=O)(=O)Cc1ccccc1)Nc1ccccn1 | - | - | - | 0 | -
CCCCCCCC(=O)OC(CN1CCCCC1)CN1CCCC1=O (stereo not drawn) | 0 | 0 | 0 | 0 | 0
O=c1[nH]c(CSc2nnc(-c3ccco3)n2-c2ccccc2)nc2sc3c(c12)CCC3 | 0 | 0 | 0 | - | 0
COc1ccc(-c2noc(-c3ccccc3C(=O)N3CCOCC3)n2)cc1 | 0 | 0 | 0 | 0 | 0
SMILES | CYP2C9 act | CYP2C19 activ | CYP2C19 inhib | Cav3 T inh | CYP2C9 inhib
Cn1c(=O)c2c(nc(N3CCCCCC3)n2CC(=O)c2ccccc2)n(C)c1=O | 0 | 0 | 0 | 0 | 0
Cc1ccccc1N(Cc1ccccc1F)S(C)(=O)=O | 0 | 0 | 95 | 0 | 70
Cc1ccc(S(=O)(=O)N2CCC(=O)N(C(COCc3ccc(C(F)(F)F)cc3)Cc3ccccc3)CC2)cc1 (stereo not drawn) | - | - | - | 0 | -
CCN(c1ccccc1)S(=O)(=O)c1ccc(NC(=S)NC(=O)c2cccs2)cc1 | 0 | 0 | 0 | 0 | 77.0
Cc1cccc(C(=O)N2CCN(Cc3ccc4c(c3)OCO4)CC2)c1 | 0 | 0 | 91.9 | 0 | 0
c1cncc(C2Nc3ccccc3-c3nc4ccccc4n32)c1 (stereo not drawn) | 0 | 0 | 0 | 0 | 57.1
O=C(c1ccc2snnc2c1)N1CCN(c2ccccc2)CC1 | 0 | 0 | 100.0 | 0 | 65.2
CCOc1ccc(S(=O)(=O)NCCC(=O)OC(C)C(=O)N2CCc3ccccc32)cc1 (stereo not drawn) | 2.1 | 0 | 50.3 | -4.62 | 0
COc1ccc(CNC(=O)C2CC(=O)N(c3ccc(OCC(=O)N4CCCCC4)cc3)C2)cc1 (stereo not drawn) | 0 | 0 | 0 | 0 | 0
COc1cccc2c1OC1(C)CC2NC(=O)N1Cc1ccccc1 (stereo not drawn) | 0 | 0 | 0 | 0 | 0
O=C(Nc1ccccc1N1CCN(C(=O)c2ccc(Cl)cc2)CC1)c1cc2ccccc2o1 | 0 | 0 | 75 | -3.1 | 92
O=S(=O)(Nc1nc2ccc(S(=O)(=O)N3CCCC3)cc2s1)c1ccc(F)cc1 | 0 | 0 | 0 | 0 | 100.3
O=C(CCNS(=O)(=O)c1cccc2nonc12)NC1CCCc2ccccc21 (stereo not drawn) | 2.4 | 0 | 0 | - | 0
COc1ccccc1NC(=O)c1ccc(NC(=O)CSc2nnnn2C)cc1 | 0 | 0 | 0 | 0 | 0
COc1ccc(OC)c(NC(=O)c2nnn(Cc3ccccc3C)c2N)c1 | 2.1 | 0 | 0 | 0 | 0
COc1ccc(OC)c(C(O)c2nc3ccccc3n2C(C)C)c1 (stereo not drawn) | 0 | 0 | 74 | 0 | 0
Cc1c(Cl)ccc2c1NC(=O)[C@]21N[C@@H](Cc2ccccc2)[C@H]2C(=O)N(c3ccc(F)cc3)C(=O)[C@H]21 | 0 | 0 | 0 | 0 | 0
CCCCCc1c(C)nc(Nc2ccccc2)[nH]c1=O | 0 | 0 | 0 | 0 | 0
C=CCOC(=O)C1=C(C)NC(SCC(=O)N(CC)CC)=C(C#N)C1c1ccccc1 (stereo not drawn) | 0 | 0 | 97.3 | 0 | 89.7
Cc1cccnc1NC(=O)Cn1nc(C)c([N+](=O)[O-])c1C | 0 | 0 | 0 | 0 | 0
CC1=CCC2C(=O)N(Cc3ccccc3)C(=O)C2C1 (stereo not drawn) | 0 | 0 | 0 | 0 | 0
Cc1c(NC(=O)C(C)OC(=O)CC2Sc3ccccc3NC2=O)c(=O)n(-c2ccccc2)n1C (stereo not drawn) | 0 | 0 | 0 | 0 | 0
Cc1ccc(NC(=O)CO/N=C(\N)c2nonc2N)cc1 | 0 | 0 | 70 | 0 | 0
O=C(NCC(=O)N(Cc1ccco1)C(C(=O)NC1CCCCC1)c1cccnc1)c1cccs1 (stereo not drawn) | 0 | 0 | 57.0 | 0 | 0
CSC1=N/C(=C\c2ccc(C)o2)C(=O)S1 | 0 | 0 | 0 | 0 | 0
SMILES | CYP2C9 act | CYP2C19 activ | CYP2C19 inhib | Cav3 T inh | CYP2C9 inhib
O=S(=O)(CCSc1nc2ccccc2o1)c1nc2ccccc2s1 | 0 | 0 | 81.5 | 0 | 89.3
COc1ccc(S(=O)(=O)NCc2ccccc2)cc1 | 0 | 0 | 97 | 0 | 0
CC(=O)c1cc(F)c(N2CCN(CCC#N)CC2)cc1C | - | - | - | 0 | -
O=S(=O)(NC1CC1)c1ccc(S(=O)(=O)N(Cc2ccccn2)C2CCCC2)cc1 | 0 | 0 | 62 | 0 | 71
Cc1cc(C(=O)N(C)CC(=O)Nc2ccccc2C(F)(F)F)c(C)o1 | 0 | 0 | 0 | 0 | 0
CCOC(=O)c1nc(Nc2ccc(C(C)=O)cc2)c2ccccc2n1 | - | - | - | 0 | -
CCOC(=O)C1C(=O)N(C(=O)c2cncc(Br)c2)CC1c1ccccc1 (stereo not drawn) | 0 | 0 | 84 | 0 | 0
C=CCOC(=O)C1=C(C)Nc2nnnn2C1c1cc(OC)ccc1OC (stereo not drawn) | 0 | 0 | 71.3 | 0 | 51.0
Cc1occc1-c1nnc(SCC(=O)Nc2ccccc2N2CCCCC2)n1C | 0 | 0 | 0 | 0 | 0
N#Cc1cccc(NC(=O)N2CCC(c3nc4c(nnn4Cc4cccc(Cl)c4)c(=O)[nH]3)CC2)c1 | 0 | 0 | 0 | 0 | 0
COC(=O)Nc1ccc(S(=O)(=O)N(CCO)CCO)cc1 | 0 | 0 | 0 | 0 | 0
COC(=O)C1=CN(C)C=C(C(=O)OC)C1c1ccc(O)c(OC)c1 | 0 | 0 | 0 | 0 | 0

Screening data (PubChem BioAssay)
